High-throughput results deposited in PubChem by several laboratories.
PfHsp40 yeast – rescue of yeast from PfHsp40 toxicity, primary screen, S. cerevisiae, ATP luminescence; S. cerevisiae expressing PfHsp40, growth rescue; growth rescue, % at 12.5 µM; 0.68% of 340,000 active; in the data active = growth rescue above about 28%, passing the limit was not always enough;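 note: yeast W303a lacking pdr1 and pdr3 grown in galactose medium; growth measured after three days at 30 °C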
BJeLR lethal – MLPCN primary cell-based screen for lethality selective to Ras in HRASV12 cells. AID 1554, 2009. 0.17% of 300,000 active. BJeLR (HRASV12) viability, CellTiter-Glo ATP luminescence, 48 h. inhibition, % (no concentration beside the values); in the data active = inhibition above about 50%
Mtb FBA inh – Mtb FBA enzyme inhibitors, primary screen, biochemical, fluorescence, strain H37Rv; purified M. tuberculosis FBA, fluorescence read-out; 2.3% of 360,000 active; inhibition, % at 1 µM; Fructose-bisphosphate aldolase (Mycobacterium tuberculosis (strain ATCC 25618 / H37Rv)), …; AID 588726, 2011;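 note: 0% = vehicle and 100% = reference inhibitor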
Target sequence (P9WQA3 whole entry, looked up): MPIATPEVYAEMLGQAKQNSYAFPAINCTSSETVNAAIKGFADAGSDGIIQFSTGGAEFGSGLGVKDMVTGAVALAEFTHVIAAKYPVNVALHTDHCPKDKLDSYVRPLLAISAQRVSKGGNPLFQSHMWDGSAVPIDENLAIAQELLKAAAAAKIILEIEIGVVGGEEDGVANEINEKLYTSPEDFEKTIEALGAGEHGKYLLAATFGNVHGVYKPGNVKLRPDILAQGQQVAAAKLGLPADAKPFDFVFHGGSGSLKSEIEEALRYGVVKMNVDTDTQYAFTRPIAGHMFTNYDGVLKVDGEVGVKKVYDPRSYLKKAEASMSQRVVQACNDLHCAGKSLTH
PrPC surface inh – inhibitors of human cell surface prion protein PrPC, primary screen, cell-based, TR-FRET. Major prion protein (Homo sapiens), P04156. TR-FRET read-out. inhibition, % at 13.8 µM. 0.43% of 370,000 active. AID 720596, 2013; in the data active = inhibition above about 24%; note: 0% = median of the test wells and 100% = reference compound wells
PrP UTR inh – inhibition of PrP 5' UTR reporter expression; cell-based PrP 5' UTR mRNA reporter, plate reader; inhibition, % (concentration not given with the values); 0.35% of 340,000 active; AID 488862, 2010; in the data active = inhibition above about 52%; note: 0 = median of the neutral control wells
GDH-TPI counter-1 – GDH-TPI coupling enzyme inhibitors, primary screen, artefact control for M. tuberculosis FBA inhibitor project, biochemical, absorbance, full deck. GDH-TPI coupled enzyme counterscreen, NADH absorbance. 1.2% of 360,000 active. inhibition, % at 4.8 µM. AID 588335, 2011; in the data active = inhibition above about 30%;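 note: 0% = DMSO wells and 100% = wells lacking the enzyme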
Mtb FBA inh conf – M. tuberculosis aldolase blockers, biochemical, fluorescence, strain H37Rv, confirmation; shares compounds with Mtb FBA inh; purified M. tuberculosis FBA, fluorescence read-out; inhibition, % at 1 µM; 78% of 5,600 active; AID 651616, 2012;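 note: 0% = vehicle wells and 100% = reference inhibitor wells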
GDH-TPI counter-2 – GDH-TPI coupling enzyme inhibitors, artefact control for M. tuberculosis FBA inhibitor project, biochemical, fluorescence, high throughput | shares compounds with Mtb FBA inh | GDH-TPI coupled enzyme counterscreen | inhibition, % at 1 µM | 81% of 5,600 active | AID 652141, 2013; in the data active = inhibition above about 10%
Numbers without * were called inactive; x = not tested or not shown; + = active, no number. The list is not random: actives were taken first. Their share in the collection is about 4.5%. Cut-off read from the data, not from the text of the source, unless noted: active = inhibition above about 27%; inactive = the rest.

SMILES | PfHsp40 yeast | BJeLR lethal | Mtb FBA inh | PrPC surface inh | PrP UTR inh | GDH-TPI counter-1 | Mtb FBA inh conf | GDH-TPI counter-2
Cn1cccc1/C=N/NC(=O)CNc1ccc2ccccc2c1 | x | 9 | 3 | 6 | x | 11 | x | x
Nc1ccc(N=Nc2ccccc2)c(N)n1 | 6 | 0 | -14 | -27 | -38 | 14 | x | x
COC(=O)[C@H](CC(C)C)N1Cc2nnn(CC3CCCCC3)c2-c2ccccc2S1(=O)=O | x | x | x | -1 | x | x | x | x
COc1ccc(NC(=O)c2cc3cc(OC)ccc3oc2=O)cc1 | -2 | -1 | 0 | -2 | -21 | 5 | x | x
CN(C)c1ccc(-c2ccnc3c2CC(C)(C(=O)NCc2cccc(Cl)c2)O3)cc1 (stereo not given) | x | x | 62* | 6 | x | 18 | 58* | 39*
Cc1cccc(NC(=S)Nc2cccc(C)n2)n1 | 1 | 2 | 91* | 1 | -18 | 12 | 9 | -3
Cc1c(Cc2ccccc2)c(=O)oc2cc(OCC(=O)NCC(O)c3ccccc3)ccc12 (stereo not given) | 0 | 7 | 79* | 10 | -6 | 12 | + | +
CN(C(=O)COC(=O)c1ccc(Cl)cc1N)C1CCCCC1 | -1 | -4 | 39* | 3 | -29 | 4 | 40* | 32*
Cc1ccc(Cn2cnc3c(cnn3-c3ccc(F)cc3)c2=O)cc1 | 2 | 5 | 0 | 8 | -16 | 1 | x | x
O=C(COc1ccc2oc(-c3ccccc3)cc(=O)c2c1)NCc1ccco1 | 0 | -1 | 30* | x | -22 | 6 | 90* | 69*
CCN(CC)CC(=O)Nc1ccc(-c2nc3cc(NC(=O)CN(CC)CC)ccc3o2)cc1 | -2 | 14 | 88* | -7 | -11 | 16 | + | 150*
COC(=O)Cn1c(=O)c2c(nc3n2CCCN3CCc2ccccc2)n(C)c1=O | 0 | 3 | 0 | 19 | -2 | -3 | x | x
COC(=O)C1=C(c2ccc(OC(F)(F)F)cc2)C[C@@H]2CC[C@H]1N2C(=O)N1CCCC1 | 2 | x | 4 | 17 | -2 | 6 | x | x
O=C(CSc1nc2ccccc2nc1N1CCCCC1)NCc1ccc(Cl)cc1Cl | x | x | x | 1 | x | x | x | x
O=c1[nH]c2c(oc3ccccc32)c(=O)n1Cc1ccccc1 | 0 | 1 | 16 | -2 | -27 | 2 | x | x
C#CCOC(=O)CCCN1C(=O)c2cccc3cccc(c23)C1=O | x | x | 32* | -22 | x | 22 | 156* | 121*
CC(C)CNc1oc(-c2ccco2)nc1C#N | 0 | -6 | 72* | -3 | -23 | 7 | 97* | 80*
CN(c1cccnc1)c1ccc(NC(=O)Cc2cn(Cc3ccccc3)c3ccccc23)cc1Br | x | x | x | 11 | x | x | x | x
NC(=O)c1nsc(C(=O)N(c2cccc(F)c2)C(C(=O)NCC2CCCO2)c2cccs2)c1N (stereo not given) | -1 | 0 | 34* | 11 | -17 | 7 | 86* | 76*
Cn1nnc2c(NCc3ccco3)nccc21 | -1 | -14 | 64* | -2 | -7 | -3 | 53* | 43*
COc1cc2[nH]c(=O)c(C(=O)NCCCN3CCOCC3)c(O)c2cc1OC | 1 | 3 | 39* | 6 | -17 | 14 | 29* | 18*
Cc1nn(-c2ccccc2)c2sc(C(=O)NC3CCCCCCC3)cc12 | x | x | x | -8 | x | x | x | x
O=C(NC(=S)Nc1ccc(CN2CCOCC2)cc1)c1ccc([N+](=O)[O-])cc1 | -1 | 5 | 33* | -26 | -9 | 2 | 5 | -4
N=c1c(C(=O)NC2CCCC2)cc2c(=O)n3ccccc3nc2n1C1CCCCC1 | 0 | -6 | 64* | -21 | -5 | 8 | 49* | 41*
COC(=O)C1CN(Cc2cn(Cc3ccc(C)cc3)nn2)CCS(=O)(=O)N1Cc1ccc(Cl)cc1 (stereo not given) | x | x | x | -4 | x | x | x | x
SMILES | PfHsp40 yeast | BJeLR lethal | Mtb FBA inh | PrPC surface inh | PrP UTR inh | GDH-TPI counter-1 | Mtb FBA inh conf | GDH-TPI counter-2
N#Cc1nc(-c2ccco2)oc1N1CCOCC1 | 0 | x | 82* | -5 | -8 | 10 | 198* | 160*
C#CCNC(=O)C[C@H]1C[C@@]2(C(=O)OC)C(=C[C@H](C(C)(C)C)O[C@@H]2C)N(Cc2cccc3ccccc23)C1=O | x | x | x | -2 | x | x | x | x
CN(C)c1c(-c2ccccc2)cc(-c2ccccc2)[nH]c1=O | 0 | 19 | 7 | -7 | -18 | 3 | x | x
COCCNC(=O)c1c(NC(=O)c2ccco2)n(Cc2ccccc2)c2nc3ccccc3nc12 | 3 | -1 | 75* | -5 | -18 | 5 | 65* | 65*
CC(C)NC(=O)Cn1cc(C(=O)C(=O)N2CCOCC2)c2ccccc21 | -2 | -1 | 1 | -4 | -2 | 9 | x | x
COc1ccc2[nH]c(-c3ccc(C)cc3)cc(=O)c2c1 | -4 | 8 | 44* | x | 45 | 17 | + | 165*
COc1ccccc1/C=C/C=C(\C#N)C(=O)NC(C)c1ccccc1 (stereo not given) | 1 | -5 | -2 | -12 | -6 | 22 | x | x
CCN(c1ccccc1)S(=O)(=O)c1ccc2c(c1)C(C)(C)C(=O)N2C | 0 | -23 | 0 | x | -39 | -8 | x | x
Cc1cc2nc(-c3cccnc3SCC(=O)NC(C)C)[nH]c2cc1C | -1 | 13 | 19 | -1 | -65 | 3 | x | x
COC(=O)C1=CN(C)C=C(C(=O)OC)C1c1ccsc1 | 0 | 14 | 70* | -4 | 8 | 3 | 116* | 118*
CCN1CCCC1CNC(=O)c1[nH]c2ccc(OC)cc2c1C (stereo not given) | 0 | 4 | 45* | -7 | -13 | 8 | + | +
Cc1cc(N2CCOCC2)nc2ccc(NC(=O)CCC(=O)N3CCC4(CC3)OCCO4)cc12 | -1 | -8 | 58* | 2 | -30 | 11 | + | +
COc1ccc(OC)c(/C=N\NC(=O)c2c(C)nc3cc(C)ccn23)c1 | 1 | -26 | 60* | 1 | -6 | 17 | + | +
COCCn1nnnc1CN(Cc1cc2cc(OC)c(OC)cc2[nH]c1=O)C1CCCC1 | 0 | 8 | 39* | -9 | -13 | 4 | 73* | 70*
